Rab9 promoter act: qHTS Assay for Rab9 Promoter Activators; Huh7 Rab9 promoter-luciferase reporter, luminescence, 24 h; Potency, µM (highest dose often 9.22 µM), for the others: at the top dose activation, negative = inhibition, actives largely listed as activators; 320,000 tested, 2.8% active; AID 485297, 2010; also: % of control where 0% means no effect; nearly all actives have a fitted effect of over 60% in size
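Quantitative HTS format; Huh7 Rab9-luciferase reporter cells (1500/well) receive compound 2 h post-plating, incubate 24 h at 37 °C, then get luciferase reagent for 10 min before luminescence reading.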
FLuc counter: qHTS profiling assay for firefly luciferase inhibitor/activator using purifed enzyme and Km concentrations of substrates (counterscreen for miR-21 project) | Luciferin 4-monooxygenase (Photinus pyralis), P08659 | purified FLuc, Km substrates, luminescence inhibition | Potency, µM (highest dose often 57.5 µM), without a hit: top-dose activity change, negative = inhibition, actives largely listed as inhibitors | 360,000 tested, 6.9% active | AID 588342, 2011;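 also: plate controls were vehicle for no effect and reference inhibitor for full effect; nearly all actives have a fitted effect of over 55% in size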
Target sequence (P08659 whole entry, looked up): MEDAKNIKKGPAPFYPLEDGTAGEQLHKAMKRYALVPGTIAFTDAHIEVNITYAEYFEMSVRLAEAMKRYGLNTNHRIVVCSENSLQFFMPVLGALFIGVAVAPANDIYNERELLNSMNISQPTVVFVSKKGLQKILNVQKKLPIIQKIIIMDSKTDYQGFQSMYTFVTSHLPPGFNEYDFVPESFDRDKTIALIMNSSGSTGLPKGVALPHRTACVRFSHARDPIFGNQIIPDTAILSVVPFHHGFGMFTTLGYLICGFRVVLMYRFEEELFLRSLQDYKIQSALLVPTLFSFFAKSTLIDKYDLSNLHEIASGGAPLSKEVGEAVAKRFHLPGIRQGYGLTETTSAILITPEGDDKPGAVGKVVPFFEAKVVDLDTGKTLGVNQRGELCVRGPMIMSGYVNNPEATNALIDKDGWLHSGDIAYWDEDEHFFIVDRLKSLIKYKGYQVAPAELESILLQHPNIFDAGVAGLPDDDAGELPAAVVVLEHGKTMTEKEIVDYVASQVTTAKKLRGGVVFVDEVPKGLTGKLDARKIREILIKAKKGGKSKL
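Purified P. pyralis luciferase (10nM final) with 10uM D-luciferin and 10uM ATP (Km levels) in 50mM Tris acetate pH 7.5, 10mM Mg acetate, 0.01% Tween-20, 0.05% BSA; qHTS 6-point titration, ~60 µM downward; luminescence read.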
NPC1 prom act: qHTS Assay for NPC1 Promoter Activators; Huh7 NPC1 promoter luciferase reporter, 24 h; Potency, µM (top dose mostly 9.22 µM), inactives show at the highest dose activation, most hits filed as activators; 320,000 tested, 2.4% active; AID 485313, 2010; also: % of control where 0% means no effect; nearly all actives have a fitted effect of over 60% in size
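Luminescence from an NPC1 promoter-driven luciferase reporter in stably transfected Huh7 cells was measured after 24 h compound treatment at 37 °C, followed by 10 min ambient incubation with luciferase detection reagent.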
SMN2 splice up: qHTS Assay for Enhancers of SMN2 Splice Variant Expression; Potency, µM (doses to about 46.1 µM), for inactives: top-dose activity change, positive = activation, hits mostly activators; AID 1458, 2008; 210,000 tested, 2.8% active; HEK293 SMN2-luciferase splicing reporter, luminescence, 30-36 h; also: % of control where 0% means no effect; nearly all actives have a fitted effect of over 55% in size
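HEK293 cells carry an SMN2 minigene-luciferase reporter in which exon 7 inclusion puts luciferase in frame. Cells were seeded at 2000 cells/well, attached for 10-12 hours, then exposed to compounds for 30-36 hours at 37C before ONE-Glo luminescence.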
ELG1 genotox: qHTS screen for small molecules that induce genotoxicity in human embryonic kidney (HEK293T) cells expressing luciferase-tagged ELG1 | Potency, µM (doses to about 46 µM), inactives show at the top dose activity change, positive = activation, most hits filed as activators | AID 504466, 2011 | HEK293T ELG1-luciferase reporter, luminescence, 16 h | 330,000 tested, 1.3% active; also: % of control where 0% means no effect; nearly all actives have a fitted effect of over 60% in size
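Genotoxic stress is detected as increased luminescence from luciferase-tagged ELG1 in HEK293T cells, measured with ONE-Glo after a 16 hr treatment at 37 °C.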
Starred values were filed as active, the others as inactive; ? = inconclusive; / = no result given. This is a sample that favours compounds with a hit; in the whole collection about 7.4% have one here. Calls follow the shape of the dose curve; as a rule, active = well fitted curve in the direction sought with a large enough effect; inconclusive = small, poorly fitted or top-dose-only effect, or another doubt; inactive = no such curve, though single readings can be large; an effect the other way counts as inactive or inconclusive. Potency is read from the fitted curve at half-maximal effect.

SMILES	Rab9 promoter act	FLuc counter	NPC1 prom act	SMN2 splice up	ELG1 genotox
O=C(Nc1ccccc1Cl)c1cccs1	26%	?	13%	-8%	8%
Cc1ccc(CNC(=O)c2cc(C)nc3c2c(C)nn3-c2ccc(C)cc2)cc1	/	1%	/	/	/
CC(=O)Nc1ccc(S(=O)(=O)Nc2cc(-c3cn4ccccc4n3)ccc2C)cc1	/	17µM*	/	?	/
O=C(COC(=O)c1cnccn1)c1ccc(Br)cc1	0%	15µM*	2%	-12%	14%
CNc1ccc(-c2nc(-c3ccncc3)no2)cc1[N+](=O)[O-]	/	-3%	/	/	/
CCCc1cc(=O)oc2cc(OCC(=O)NCCCn3ccnc3)c(Cl)cc12	-4%	3%	-6%	/	0%
O=C(Nc1cccc(N2C(=O)C3CCCCC3C2=O)c1)c1ccccc1 (configuration not stated)	-6%	19µM*	2%	/	6%
CCc1ccc(C(=O)Nc2cccc(-c3nc4cc(C(C)C)ccc4o3)c2)cc1	/	2.7µM*	/	-5%	/
COc1ccc(NC(=O)CSc2nc(N)c3cc4c(nc3n2)CCCC4)c(OC)c1	2%	12µM*	15%	9%	4%
CC(C)c1nnc(NC(=O)CSc2nnc(NC(=O)c3c(F)cccc3F)s2)s1	28%	8.5µM*	18%	28%	16%
CC(C)CCn1c(SCc2c(F)cccc2Cl)nc2ccsc2c1=O	/	3%	/	/	/
CCc1ccc(S(=O)(=O)Nc2cccc(-c3ccc(N4CCOCC4)nn3)c2)cc1	/	8.5µM*	/	/	/
COc1ccc(C(=O)/C=C/c2ccc(OC)cc2OC)c(O)c1	?	3µM*	?	/	?
COCC(=O)n1nc(-c2ccccc2)nc1NCc1ccc(N(C)C)cc1	?	17µM*	?	?	?
CCOc1ccc(-c2ccc(SCC(=O)NC3CCCCC3)nn2)cc1	1.6µM*	0.38µM*	2µM*	/	?
O=C(O)c1ccc(CSc2nnc(COc3ccc(Cl)cc3Cl)o2)cc1	21%	19µM*	17%	4%	?
O=C(c1ccc(-c2ccccc2Cl)o1)N1CCN(c2ccccc2O)CC1	2%	?	12%	/	-1%
CCCn1nc(C(=O)Nc2ccc(S(=O)(=O)Nc3nccs3)cc2)c2ccccc2c1=O	-1%	-1%	-2%	7.9µM*	-1%
C/C(=C\C(=S)Nc1ccccc1)Nc1ccccc1	-4%	3.8µM*	1%	15%	1%
CCCNC(=O)c1ccc(-c2nc3ccccc3s2)s1	0.71µM*	0.34µM*	?	2.8µM*	0.21µM*
CCCCOc1ccc(C(=O)Nc2sc3c(c2C(=O)OCC)CCCCC3)cc1	/	-4%	/	4%	/
C=CCN1C(=O)/C(=C\c2ccc(OC(=O)c3ccco3)c(OC)c2)SC1=S	1%	3%	-6%	-41%	6%
O=C(Nc1ccc(Br)cc1)Nn1cnnc1	9%	-1%	10%	/	1%
Cc1ccc(-n2nnnc2SCC(=O)NC2CC2)cc1C	3%	7%	0%	/	3%
O=C(NCC1CCCO1)c1ccc2[nH]c3c(c2c1)CCCC3 (configuration not stated)	26%	21µM*	5%	/	12%
SMILES	Rab9 promoter act	FLuc counter	NPC1 prom act	SMN2 splice up	ELG1 genotox
Cc1ccccc1CN1CCCN(CC(=O)Nc2ccc(F)cc2)S1(=O)=O	/	2%	/	/	/
O=C(CSc1nnc(NC(=O)c2ccccc2F)s1)NC1CC1	?	15µM*	?	/	23%
[O-]/[N+](=C\c1ccco1)c1ccc(Cl)cc1	29%	?	21%	/	?
CCn1nnc2cc(C(=O)Nc3ccc(Br)cc3F)ccc21	/	-4%	/	/	/
CCc1nnc(NS(=O)(=O)c2ccc(NS(=O)(=O)c3ccccc3[N+](=O)[O-])cc2)s1	3%	-3%	0%	/	-1%
Cc1ccsc1C=C1C(=O)c2ccccc2C1=O	?	1.3µM*	?	9%	2%
CCn1nc(C)c(/C=N/NC(=O)c2nc3nc(C)cc(C)n3n2)c1C	-7%	1%	-5%	/	-2%
O=C1OC(c2ccc3c(c2)OCO3)=N/C1=C\c1ccc(C(=O)O)cc1	-3%	0.13µM*	0%	/	0%
Cc1ccc2cc(CCNC(=O)c3cccs3)c(=O)[nH]c2c1	?	11µM*	3.2µM*	10µM*	?
Cc1cc2c(n1-c1ccc(C(=O)NCc3ccccc3Cl)cc1)CCCC2	/	6%	/	/	/
N#C/C(=N\Nc1ccc(Br)cc1)C(=N)N1CCOCC1	4µM*	?	3.5µM*	?	?
CCOC(=O)C1CCCN(C2=NC(=O)/C(=C/c3ccc(N(C)C)cc3)S2)C1 (configuration not stated)	5%	12µM*	26%	/	6%
O=C(Nc1ccccc1F)Nc1cccc2ccc(O)cc12	?	17µM*	19%	/	0%
CSc1ccccc1OCc1cc(C(=O)N2CCC(Oc3cccnc3)CC2)no1	19%	?	8%	/	-28%
COc1cccc(CNC(=O)CCS(=O)(=O)c2cc3c4c(c2)CCN4C(=O)CC3)c1	/	-5%	/	/	/
COc1cc(C)ccc1OCc1cc(C(=O)N2CCN(C)C[C@@H]2c2ccccc2)no1	?	?	27%	/	3%
COc1cccc(OC)c1C(=O)Nc1cccc(-c2ccc3nncn3n2)c1	-10%	-1%	-7%	26%	17%
CC(C)Oc1ccc(C(=O)Nc2nnc(SCC(=O)N3CCOCC3)s2)cc1	0.4µM*	0.06µM*	?	1.4µM*	?
COc1ccc(/C=C/c2c(-c3ccc(OC)cc3)oc(=O)c3cc(OC)c(OC)cc23)cc1	/	/	/	/	0%
CCCn1c(C)cs/c1=N\C(=S)Nc1ccccc1	3%	3%	9%	1%	2%
C/C(=N/NC(=O)c1cnccn1)c1cccs1	?	15µM*	2µM*	8.9µM*	?
CNC(=O)C1CC(=O)N(c2ccc(OCC(=O)Nc3ccc(OC)cc3)cc2)C1 (configuration not stated)	-3%	5%	-2%	/	4%
CCCN(CCC)CC(O)Cn1cc(/C=C/C(=O)c2ccc(OCC)cc2)c2ccccc21 (configuration not stated)	/	-18%	/	-40%	/
COc1cccc(NC(=O)c2sc3nc(C)c(C(=O)Nc4ccc(C)cc4C)c(-c4cccs4)c3c2N)c1	/	-3%	/	-12%	/
NC(=O)c1ccsc1NC(=O)COC(=O)c1cc(Cl)ccc1O	-3%	4.3µM*	-3%	/	0%
CC1Cc2ccccc2N1C(=O)CSc1ncc(-c2ccc(F)cc2)n1C (configuration not stated)	1.1µM*	1.9µM*	3.5µM*	13µM*	?
